Test results reported in the supplement of paper PMC10849652.
The full data set covers some 7,900 targets. This sample favours those with a hit. About 0.6% of all pairs of compound and target were hits.

Assays:
Assay in all cases: log2 fold change, soluble protein after heating vs DMSO (PISA); higher = thermal stabilisation; K562 cells, 10 uM, 30 min; active = over 0.2 and 3.5 SD of the protein, either way, in both replicates (recomputed)
[1] = compound: NC(=O)Nc1cc(-c2cccc(F)c2)sc1C(=O)N[C@H]1CCCNC1
How it was run: (§1)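 K562 cells at 2×10^6 cells/mL were exposed to 10 μM compound for 30 min, then aliquots were heated for 3 min across 48°C-58°C, pooled, and extracted in PBS containing 0.5% NP-40 at 4°C. The supernatant after 21,000xg for 90 min was taken as soluble protein and measured by TMTpro 16plex LC-MS/MS with channel sums equalised. Thermal stability is reported relative to control samples, with values from duplicates. Fold changes are given on a log2 scale.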

[2] = compound: NC(=O)c1cnc(N[C@@H]2CCCC[C@@H]2N)nc1Nc1cccc(-n2nccn2)c1
How it was run: as §1

[3] = compound: NC1(c2ccc(-c3nc4ccn5c(=O)[nH]nc5c4cc3-c3ccccc3)cc2)CCC1
How it was run: as §1

[4] = compound: NCC(=O)Nc1ccc(-n2nc(C(F)(F)F)cc2-c2ccc3c(ccc4ccccc43)c2)cc1
How it was run: as §1

[5] = compound: Nc1ccccc1NC(=O)c1ccc(CNC(=O)OCc2cccnc2)cc1 [entinostat]
How it was run: as §1

[6] = compound: O=C(CCCCCCC(=O)Nc1ccccc1)NO [vorinostat]
How it was run: as §1

[7] = compound: O=C(CCCCCCNC(=O)c1cnc(N(c2ccccc2)c2ccccc2Cl)nc1)NO [citarinostat]
How it was run: as §1

[8] = compound: O=C(O)c1ccc2c(c1)nc(Nc1cccc(Cl)c1)c1ccncc12 [silmitasertib]
How it was run: as §1

[9] = compound: O=C1NC(=O)C(c2cnc3ccccn23)=C1c1cn2c3c(cc(F)cc13)CN(C(=O)N1CCCCC1)CC2
How it was run: as §1

[10] = compound: c1cc(OCCN2CCCCC2)cc(-c2n[nH]c3ccc(-c4nnc[nH]4)cc23)c1
How it was run: as §1

Measured: log2 fold change

RABGAP1L isoform 3 (UniProt Q5R372)
inactive: [1] -0.012 | [2] -0.012 | [3] -0.05 | [4] 0.036 | [5] 0.016 | [6] 0.025 | [7] 0.06 | [8] 0.019 | [9] 0.073 | [10] -0.011

RPS9 (UniProt P46781)
inactive: [1] 0.07 | [2] 0.127 | [3] 0.202 | [4] 0.073 | [5] -0.058 | [6] -0.007 | [7] -0.058 | [8] 0.007 | [9] 0.076 | [10] -0.152

SLC18B1 (UniProt Q6NT16)
UniProt Q6NT16, sequence (Q6NT16 whole entry, looked up): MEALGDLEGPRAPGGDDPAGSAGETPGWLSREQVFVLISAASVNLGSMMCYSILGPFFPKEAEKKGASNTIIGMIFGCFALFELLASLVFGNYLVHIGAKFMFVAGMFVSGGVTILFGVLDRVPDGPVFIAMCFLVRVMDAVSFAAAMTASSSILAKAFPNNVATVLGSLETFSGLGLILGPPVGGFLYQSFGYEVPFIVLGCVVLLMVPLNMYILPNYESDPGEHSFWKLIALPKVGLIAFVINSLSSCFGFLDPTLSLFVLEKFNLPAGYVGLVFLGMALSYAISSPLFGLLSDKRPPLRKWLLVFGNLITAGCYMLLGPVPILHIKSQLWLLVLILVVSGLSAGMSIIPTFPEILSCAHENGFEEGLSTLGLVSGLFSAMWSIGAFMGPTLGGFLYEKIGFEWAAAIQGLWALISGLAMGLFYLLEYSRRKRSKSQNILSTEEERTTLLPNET
inactive: [1] -0.003 | [2] 0.022 | [3] -0.093 | [4] -0.025 | [5] 0.038 | [6] -0.162 | [7] 0.019 | [8] 0.076 | [9] 0.044 | [10] -0.044

RPL38 (UniProt P63173)
inactive: [1] -0.005 | [2] 0.022 | [3] 0.09 | [4] 0.024 | [5] -0.022 | [6] 0.002 | [7] -0.003 | [8] -0.008 | [9] 0 | [10] -0.094

RRP36 (UniProt Q96EU6)
UniProt Q96EU6, sequence (Q96EU6 whole entry, looked up): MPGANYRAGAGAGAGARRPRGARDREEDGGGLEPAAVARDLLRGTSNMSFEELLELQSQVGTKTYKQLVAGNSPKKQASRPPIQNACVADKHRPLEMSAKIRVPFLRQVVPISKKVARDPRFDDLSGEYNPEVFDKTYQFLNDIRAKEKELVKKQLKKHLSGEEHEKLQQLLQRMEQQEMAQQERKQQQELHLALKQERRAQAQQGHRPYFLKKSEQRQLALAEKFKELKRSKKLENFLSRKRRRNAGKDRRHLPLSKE
inactive: [1] 0.115 | [2] 0.108 | [3] 0.271 | [4] 0.098 | [5] -0.073 | [6] -0.024 | [7] -0.04 | [8] 0.143 | [9] 0.264 | [10] -0.118

RHOA (UniProt P61586)
UniProt P61586, sequence (P61586 whole entry, looked up): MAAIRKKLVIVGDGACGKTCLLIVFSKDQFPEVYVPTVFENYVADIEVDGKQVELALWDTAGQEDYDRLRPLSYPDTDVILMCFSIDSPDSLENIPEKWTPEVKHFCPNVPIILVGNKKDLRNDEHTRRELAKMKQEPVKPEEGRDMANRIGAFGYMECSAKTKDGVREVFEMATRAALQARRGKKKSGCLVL
inactive: [1] -0.01 | [2] 0.036 | [3] 0.204 | [4] 0.123 | [5] -0.019 | [6] -0.16 | [7] -0.047 | [8] -0.136 | [9] -0.057 | [10] 0.104

SKP1 (UniProt P63208)
UniProt P63208, sequence (P63208 whole entry, looked up): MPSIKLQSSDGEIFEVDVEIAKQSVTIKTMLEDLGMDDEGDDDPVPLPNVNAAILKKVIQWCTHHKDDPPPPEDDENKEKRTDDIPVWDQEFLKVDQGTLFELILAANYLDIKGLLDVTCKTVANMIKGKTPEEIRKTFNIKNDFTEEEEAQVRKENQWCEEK
inactive: [1] 0.015 | [2] 0.011 | [3] 0.034 | [4] 0.047 | [5] 0.037 | [6] 0.16 | [7] -0.003 | [8] 0 | [9] 0.008 | [10] 0.01

RBM33 (UniProt Q96EV2)
inactive: [1] 0.019 | [2] -0.055 | [3] -0.024 | [4] 0.003 | [5] 0.027 | [6] 0.037 | [7] 0.042 | [8] 0.038 | [9] -0.003 | [10] -0.046

SEC16A isoform 5 (UniProt O15027)
UniProt O15027, sequence (O15027 whole entry, looked up): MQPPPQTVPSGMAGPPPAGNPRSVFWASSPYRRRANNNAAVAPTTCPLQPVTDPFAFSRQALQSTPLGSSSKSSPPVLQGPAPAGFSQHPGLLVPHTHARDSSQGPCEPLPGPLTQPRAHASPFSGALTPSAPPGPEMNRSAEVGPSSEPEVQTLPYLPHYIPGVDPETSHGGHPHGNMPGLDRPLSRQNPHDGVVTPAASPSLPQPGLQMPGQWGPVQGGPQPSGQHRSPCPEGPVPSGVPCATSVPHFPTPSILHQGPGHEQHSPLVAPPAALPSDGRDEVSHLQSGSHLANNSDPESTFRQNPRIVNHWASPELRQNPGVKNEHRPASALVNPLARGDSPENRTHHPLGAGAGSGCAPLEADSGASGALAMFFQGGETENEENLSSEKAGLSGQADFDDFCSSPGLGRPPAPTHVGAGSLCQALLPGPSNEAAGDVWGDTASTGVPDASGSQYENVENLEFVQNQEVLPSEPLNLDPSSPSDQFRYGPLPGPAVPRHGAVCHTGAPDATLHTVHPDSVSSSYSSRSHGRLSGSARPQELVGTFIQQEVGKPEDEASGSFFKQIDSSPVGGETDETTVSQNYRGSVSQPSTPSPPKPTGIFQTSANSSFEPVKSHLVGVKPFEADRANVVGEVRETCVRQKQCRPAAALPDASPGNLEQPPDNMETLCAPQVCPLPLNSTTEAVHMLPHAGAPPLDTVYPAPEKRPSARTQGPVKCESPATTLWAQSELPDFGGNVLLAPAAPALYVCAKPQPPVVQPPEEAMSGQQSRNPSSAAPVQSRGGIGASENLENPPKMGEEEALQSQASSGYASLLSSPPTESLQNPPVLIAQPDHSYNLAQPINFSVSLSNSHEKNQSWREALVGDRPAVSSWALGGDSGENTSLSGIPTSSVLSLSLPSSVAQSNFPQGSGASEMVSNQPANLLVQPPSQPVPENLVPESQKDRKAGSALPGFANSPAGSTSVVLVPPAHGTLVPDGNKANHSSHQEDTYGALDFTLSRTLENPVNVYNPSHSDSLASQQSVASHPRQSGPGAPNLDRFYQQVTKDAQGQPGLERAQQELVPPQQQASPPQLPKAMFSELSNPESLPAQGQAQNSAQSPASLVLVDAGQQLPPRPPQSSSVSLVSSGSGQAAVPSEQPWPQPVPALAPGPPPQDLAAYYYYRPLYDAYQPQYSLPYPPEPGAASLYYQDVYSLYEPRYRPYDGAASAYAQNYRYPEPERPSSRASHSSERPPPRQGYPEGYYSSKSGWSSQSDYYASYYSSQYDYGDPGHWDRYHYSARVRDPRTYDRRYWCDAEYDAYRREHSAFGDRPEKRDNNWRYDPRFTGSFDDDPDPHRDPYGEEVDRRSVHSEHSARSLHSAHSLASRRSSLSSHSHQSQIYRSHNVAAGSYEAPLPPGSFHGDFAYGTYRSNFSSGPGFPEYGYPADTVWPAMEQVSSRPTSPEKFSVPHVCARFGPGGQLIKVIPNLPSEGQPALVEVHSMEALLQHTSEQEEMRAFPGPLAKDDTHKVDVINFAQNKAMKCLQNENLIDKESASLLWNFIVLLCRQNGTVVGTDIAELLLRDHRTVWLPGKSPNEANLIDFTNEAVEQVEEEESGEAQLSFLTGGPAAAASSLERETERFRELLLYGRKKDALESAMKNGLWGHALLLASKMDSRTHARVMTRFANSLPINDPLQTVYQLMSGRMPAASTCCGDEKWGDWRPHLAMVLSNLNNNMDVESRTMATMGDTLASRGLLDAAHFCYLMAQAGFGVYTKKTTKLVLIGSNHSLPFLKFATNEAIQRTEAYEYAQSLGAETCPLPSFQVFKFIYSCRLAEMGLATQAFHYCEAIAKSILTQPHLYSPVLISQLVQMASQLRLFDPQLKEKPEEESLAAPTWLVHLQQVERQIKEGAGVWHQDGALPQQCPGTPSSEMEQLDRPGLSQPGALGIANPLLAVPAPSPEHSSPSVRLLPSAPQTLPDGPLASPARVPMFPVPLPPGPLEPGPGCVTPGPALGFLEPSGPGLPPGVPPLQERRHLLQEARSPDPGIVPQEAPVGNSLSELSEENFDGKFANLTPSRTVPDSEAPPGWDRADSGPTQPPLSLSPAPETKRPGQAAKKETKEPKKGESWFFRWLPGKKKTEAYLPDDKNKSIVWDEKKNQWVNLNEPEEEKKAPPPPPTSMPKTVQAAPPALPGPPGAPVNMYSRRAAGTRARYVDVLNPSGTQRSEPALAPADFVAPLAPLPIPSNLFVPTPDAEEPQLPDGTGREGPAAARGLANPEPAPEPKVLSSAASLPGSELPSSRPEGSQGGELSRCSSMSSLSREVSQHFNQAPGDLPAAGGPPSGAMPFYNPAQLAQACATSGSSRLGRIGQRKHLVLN
inactive: [1] 0.006 | [2] -0.072 | [3] -0.14 | [4] 0.055 | [5] 0.071 | [6] 0.154 | [7] 0.071 | [8] -0.007 | [9] 0.191 | [10] -0.022

RSRC2 (UniProt Q7L4I2)
inactive: [1] -0.05 | [2] 0.111 | [3] -0.001 | [4] -0.019 | [5] -0.01 | [6] -0.029 | [7] 0.038 | [8] -0.13 | [9] 0.023 | [10] -0.034

SH3PXD2B (UniProt A1X283)
inactive: [1] 0.066 | [2] 0.248 | [3] -0.082 | [4] 0.052 | [5] -0.056 | [6] -0.128 | [7] 0.032 | [8] -0.108 | [9] 0.009 | [10] 0.026

REL (UniProt Q04864)
UniProt Q04864, sequence (Q04864 whole entry, looked up): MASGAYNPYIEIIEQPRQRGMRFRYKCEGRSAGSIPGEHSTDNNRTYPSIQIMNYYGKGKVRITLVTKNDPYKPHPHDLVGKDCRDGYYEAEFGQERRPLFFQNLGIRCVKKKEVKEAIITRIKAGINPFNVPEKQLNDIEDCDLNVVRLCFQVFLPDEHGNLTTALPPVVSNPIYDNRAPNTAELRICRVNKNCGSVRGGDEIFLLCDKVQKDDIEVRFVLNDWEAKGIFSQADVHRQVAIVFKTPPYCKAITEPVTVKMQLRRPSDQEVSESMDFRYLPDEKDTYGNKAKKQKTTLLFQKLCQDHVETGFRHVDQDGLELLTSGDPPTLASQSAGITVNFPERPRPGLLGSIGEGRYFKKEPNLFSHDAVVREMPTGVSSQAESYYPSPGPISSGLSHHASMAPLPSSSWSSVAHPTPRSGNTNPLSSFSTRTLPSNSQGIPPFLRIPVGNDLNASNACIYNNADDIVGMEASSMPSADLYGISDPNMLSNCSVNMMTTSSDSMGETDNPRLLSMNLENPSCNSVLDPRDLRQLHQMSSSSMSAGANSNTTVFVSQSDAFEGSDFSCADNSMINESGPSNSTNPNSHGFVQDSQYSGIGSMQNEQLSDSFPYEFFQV
inactive: [1] -0.053 | [2] -0.131 | [3] -0.108 | [4] 0.028 | [5] -0.007 | [6] -0.122 | [7] 0.053 | [8] 0.053 | [9] -0.054 | [10] -0.09

RPS12 (UniProt P25398)
inactive: [1] 0.006 | [2] 0.073 | [3] 0.134 | [4] 0.068 | [5] -0.032 | [6] -0.002 | [7] 0.009 | [8] -0.042 | [9] 0.076 | [10] -0.113

SH2D1B (UniProt O14796)
active: [1] -1.1
inactive: [2] 0.04 | [3] -0.135 | [4] -0.024 | [5] 0.055 | [6] 0.101 | [7] 0.413 | [8] -0.111 | [9] -0.018 | [10] -0.062

RB1CC1 (UniProt Q8TDY2)
inactive: [1] 0.009 | [2] 0.124 | [3] 0.126 | [4] -0.022 | [5] 0.001 | [6] 0.047 | [7] 0.114 | [8] -0.08 | [9] -0.077 | [10] 0.111

SAAL1 (UniProt Q96ER3)
inactive: [1] -0.091 | [2] 0.031 | [3] -0.207 | [4] -0.058 | [5] 0.04 | [6] 0.006 | [7] 0.011 | [8] 0.119 | [9] -0.04 | [10] -0.013

RBM39 (UniProt Q14498)
inactive: [1] -0.141 | [2] -0.079 | [3] 0.023 | [4] -0.152 | [5] 0.02 | [6] 0.062 | [7] 0.105 | [8] -0.083 | [9] 0.049 | [10] -0.144

SDHAF2 (UniProt Q9NX18)
inactive: [1] -0.005 | [2] 0.156 | [3] -0.089 | [4] -0.007 | [5] -0.04 | [6] -0.156 | [7] -0.026 | [8] -0.007 | [9] -0.101 | [10] -0.015

RRAS2 isoform 4 (UniProt P62070)
UniProt P62070, sequence (P62070 whole entry, looked up): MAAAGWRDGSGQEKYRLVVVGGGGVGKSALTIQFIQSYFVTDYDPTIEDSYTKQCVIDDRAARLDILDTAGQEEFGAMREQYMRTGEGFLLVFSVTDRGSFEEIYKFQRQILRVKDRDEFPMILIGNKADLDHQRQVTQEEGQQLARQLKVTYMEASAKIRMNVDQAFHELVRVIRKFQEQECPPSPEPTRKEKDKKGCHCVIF
inactive: [1] -0.068 | [2] 0.03 | [3] 0.08 | [4] 0.038 | [5] -0.059 | [6] -0.069 | [7] 0.01 | [8] 0.048 | [9] -0.01 | [10] 0.013

SEC23IP (UniProt Q9Y6Y8)
inactive: [1] -0.049 | [2] -0.152 | [3] -0.221 | [4] -0.033 | [5] 0.049 | [6] 0.065 | [7] 0.055 | [8] -0.03 | [9] -0.058 | [10] -0.063

SDHC (UniProt Q99643)
inactive: [1] -0.12 | [2] 0.097 | [3] -0.079 | [4] 0.041 | [5] -0.178 | [6] -0.042 | [7] 0.033 | [8] 0.032 | [9] 0 | [10] -0.062

RANBP2 (UniProt P49792)
inactive: [1] 0.063 | [2] -0.05 | [3] 0.01 | [4] 0.005 | [5] 0.009 | [6] -0.034 | [7] -0.037 | [8] 0.001 | [9] -0.049 | [10] 0.019

RPS13 (UniProt P62277)
inactive: [1] 0.058 | [2] 0.093 | [3] 0.246 | [4] 0.115 | [5] -0.062 | [6] 0.019 | [7] -0.121 | [8] -0.022 | [9] 0.091 | [10] -0.182

RSPRY1 (UniProt Q96DX4)
inactive: [1] -0.054 | [2] 0.051 | [3] -0.104 | [4] 0.061 | [5] -0.016 | [6] -0.02 | [7] -0.075 | [8] 0.028 | [9] -0.072 | [10] -0.008

RPS6KA3 (UniProt P51812)
inactive: [1] -0.076 | [2] -0.177 | [3] -0.203 | [4] -0.029 | [5] 0.044 | [6] 0.048 | [7] 0.079 | [8] -0.038 | [9] -0.046 | [10] -0.241

RPP14 (UniProt O95059)
inactive: [1] 0.063 | [2] -0.006 | [3] -0.003 | [4] 0.138 | [5] -0.065 | [6] -0.033 | [7] 0.051 | [8] 0.06 | [9] 0.027 | [10] -0.107

SH3GLB2 (UniProt Q9NR46)
inactive: [1] -0.105 | [2] -0.13 | [3] -0.163 | [4] 0.004 | [5] 0.069 | [6] 0.081 | [7] 0.059 | [8] 0.015 | [9] -0.028 | [10] -0.13

SHCBP1 (UniProt Q8NEM2)
UniProt Q8NEM2, sequence (Q8NEM2 whole entry, looked up): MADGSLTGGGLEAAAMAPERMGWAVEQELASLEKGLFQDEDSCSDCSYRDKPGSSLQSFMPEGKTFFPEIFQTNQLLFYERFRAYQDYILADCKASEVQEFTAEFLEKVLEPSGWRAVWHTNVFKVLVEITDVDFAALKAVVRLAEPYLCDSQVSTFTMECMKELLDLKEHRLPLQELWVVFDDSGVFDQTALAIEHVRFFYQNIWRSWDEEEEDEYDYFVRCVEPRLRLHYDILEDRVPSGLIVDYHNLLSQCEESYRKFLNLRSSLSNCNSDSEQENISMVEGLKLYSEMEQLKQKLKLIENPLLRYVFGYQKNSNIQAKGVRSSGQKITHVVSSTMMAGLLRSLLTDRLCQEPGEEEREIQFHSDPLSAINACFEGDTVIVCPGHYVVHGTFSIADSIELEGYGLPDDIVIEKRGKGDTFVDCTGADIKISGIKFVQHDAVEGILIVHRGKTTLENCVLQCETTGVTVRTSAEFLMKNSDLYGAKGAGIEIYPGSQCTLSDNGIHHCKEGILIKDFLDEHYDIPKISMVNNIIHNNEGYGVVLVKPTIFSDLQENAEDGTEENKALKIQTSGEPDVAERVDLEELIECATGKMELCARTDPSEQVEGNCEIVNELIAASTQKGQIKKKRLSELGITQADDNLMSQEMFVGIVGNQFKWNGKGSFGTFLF
inactive: [1] 0.01 | [2] -0.017 | [3] -0.107 | [4] -0.08 | [5] -0.063 | [6] 0.039 | [7] 0.136 | [8] 0.025 | [9] -0.087 | [10] -0.091

RBM12 (UniProt Q9NTZ6)
inactive: [1] -0.044 | [2] -0.062 | [3] -0.219 | [4] -0.106 | [5] 0.133 | [6] 0.128 | [7] 0.107 | [8] -0.026 | [9] -0.219 | [10] -0.002

RDH11 (UniProt Q8TC12)
inactive: [1] -0.118 | [2] 0.061 | [3] -0.049 | [4] -0.165 | [5] 0.055 | [6] 0.05 | [7] 0.092 | [8] 0.061 | [9] -0.087 | [10] -0.041

RBM22 (UniProt Q9NW64)
inactive: [1] -0.027 | [2] -0.004 | [3] 0.032 | [4] -0.049 | [5] -0.008 | [6] -0.009 | [7] -0.038 | [8] 0.119 | [9] -0.063 | [10] -0.043
